# Results as given in paper PMC5540273 (PLoS ONE, 2017).
# Legend:
# Details in all cases: concentration: 1 μM, replicates: in singlicate; n = 1
# [1] = tested on: T1, ERK8
# T1 construct: gene MAPK15
# [2] = tested on: ERN1
# [3] = tested on: T2, FAK
# T2 construct: gene PTK2
# [4] = tested on: FER
# [5] = tested on: FES
# [6] = tested on: FGFR1
# [7] = tested on: FGFR2
# [8] = tested on: FGFR3
# [9] = tested on: FGFR4
# [10] = tested on: FGR
# [11] = tested on: FLT1
# [12] = tested on: FLT3-autoinhibited
# [13] = tested on: FLT3
# [14] = tested on: FLT4
# [15] = tested on: FRK
# [16] = tested on: FYN
# [17] = tested on: GAK
# [18] = tested on: T3, GCN2(Kin.Dom.2,S808G)
# T3 construct: gene EIF2AK4
# [19] = tested on: GRK1
# [20] = tested on: T4, GRK2
# T4 construct: gene ADRBK1
# 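Note: KINOMEscan kinase panel screen.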
Structure (SMILES),%Inh [1],%Inh [2],%Inh [3],%Inh [4],%Inh [5],%Inh [6],%Inh [7],%Inh [8],%Inh [9],%Inh [10],%Inh [11],%Inh [12],%Inh [13],%Inh [14],%Inh [15],%Inh [16],%Inh [17],%Inh [18],%Inh [19],%Inh [20]
CC(C)c1ccc(O)cc1Nc1ccnc2ccc(C(F)(F)F)cc12 [GW482059],17%,8%,0%,14%,0%,10%,2%,5%,57%,9%,21%,9%,1%,10%,9%,20%,0%,0%,0%,14%
COC(=O)C(Cc1ccccc1)NC(=O)NC1CCN(c2ccnc(Nc3ccc(F)cc3)n2)C1 (centres unmarked) [GSK1379714],0%,0%,0%,30%,0%,0%,51%,26%,0%,0%,33%,5%,2%,0%,0%,0%,0%,6%,100%,0%
CNc1cc(-c2ccc3c(N)n[nH]c3c2)nc(N)n1 [GSK2224810],0%,0%,0%,19%,9%,0%,0%,28%,7%,24%,15%,16%,0%,2%,7%,20%,9%,0%,6%,0%
CS(=O)(=O)CCNCc1nc(-c2ccc3ncnc(Nc4ccc(OCc5ccccc5)c(Cl)c4)c3c2)cs1.Cl [GW582764],0%,0%,0%,0%,0%,0%,0%,0%,0%,18%,5%,0%,0%,0%,2%,0%,0%,0%,0%,0%
CS(=O)(=O)CCNCc1nc(-c2ccc3ncnc(Nc4ccc5c(cnn5Cc5ccccc5)c4)c3c2)cs1.Cl.Cl [GW569716],0%,0%,0%,0%,0%,0%,0%,0%,8%,24%,20%,0%,0%,0%,9%,0%,0%,1%,0%,0%
Cc1ccc(NC(=O)Nc2ccccc2)cc1-c1ccc(C(=O)Nc2ccncc2)cc1 [GSK1398471],0%,0%,0%,20%,20%,0%,0%,18%,13%,34%,32%,0%,36%,21%,61%,33%,4%,50%,2%,0%
Cc1ccccc1-c1cc(-c2c[nH]nc2-c2ccccn2)ccn1 [GW680061],0%,0%,0%,2%,0%,0%,0%,0%,0%,15%,6%,0%,0%,11%,13%,18%,11%,25%,7%,0%
O=C(Nc1n[nH]c2nc(-c3cccs3)c(Br)cc12)C1CC1 [SB-735297],87%,0%,0%,0%,10%,0%,0%,0%,0%,13%,8%,19%,81%,0%,0%,0%,0%,0%,10%,0%
Cc1c(Cn2c(C)c(C)n3c(=O)cc(N4CCOCC4)nc23)cccc1C(F)(F)F [GSK2328680],8%,9%,0%,15%,0%,0%,41%,6%,0%,20%,8%,0%,0%,0%,6%,2%,8%,0%,9%,0%
COc1ccc(Nc2nccc(N3CCC(NC(=O)c4cc5ccccc5s4)C3)n2)cc1 (centres unmarked) [GSK1379738],0%,0%,0%,0%,0%,0%,0%,2%,4%,15%,14%,0%,0%,3%,0%,41%,0%,0%,0%,0%
Fc1ccc(-c2nn3cccc(F)c3c2-c2ccncc2)cc1 [GW475620],15%,0%,1%,17%,0%,23%,25%,6%,0%,15%,27%,2%,0%,25%,14%,16%,65%,0%,0%,6%
Fc1ccc(-c2nc3n(c2-c2ccncc2)CCS3)cc1 [GI98581],0%,28%,0%,13%,0%,0%,0%,20%,0%,21%,35%,0%,0%,12%,14%,22%,53%,3%,0%,0%
O=c1cc(N2CCOCC2)nc2n(Cc3cccc(Cl)c3Cl)c3ccccc3n12 [GSK2299009],0%,18%,0%,49%,0%,31%,4%,10%,21%,17%,41%,9%,28%,16%,0%,17%,19%,0%,0%,0%
Cn1cncc1C(=O)NC1CCN(c2ccnc(Nc3ccc(F)cc3)n2)C1 (centres unmarked) [GSK1379717],0%,0%,0%,0%,0%,0%,0%,7%,1%,22%,12%,1%,0%,99.1%,0%,42%,0%,0%,18%,0%
CC[C@@H]1CO[C@H](C(=O)Nc2ccccc2)CN1c1cc(-c2ccc3c(N)n[nH]c3c2)nc(NC)n1 [GSK2376236],0%,19%,0%,27%,9%,0%,0%,41%,19%,31%,28%,0%,0%,20%,0%,39%,26%,0%,0%,0%
NS(=O)(=O)c1cccc(N/C=C2\C(=O)Nc3ccc(S(=O)(=O)Cc4c(Cl)cccc4Cl)cc32)c1 [GSK398099],0%,7%,0%,7%,1%,0%,0%,7%,9%,31%,12%,0%,0%,0%,0%,35%,18%,0%,0%,0%
COc1ccc(Nc2nccc(NCCNC(=O)Nc3cc(C)ccc3C)n2)cc1 [GSK1379899],43%,0%,0%,17%,4%,11%,15%,0%,0%,14%,29%,2%,0%,8%,0%,0%,0%,4%,0%,0%
COc1ccc(Nc2nccc(N3CCC(NC(=O)C(C)c4ccc(Cl)cc4)CC3)n2)cc1 (centres unmarked) [GSK1379812],0%,0%,0%,46%,19%,0%,0%,30%,4%,5%,26%,0%,0%,2%,0%,12%,1%,0%,0%,0%
Nc1nccc(-c2c(-c3ccc(F)cc3)ncn2C2CCN(Cc3ccccc3)CC2)n1 [SB-219980],0%,41%,0%,0%,23%,0%,0%,0%,0%,18%,0%,18%,0%,0%,10%,0%,12%,1%,27%,36%
